# HCV inhibitor: HCV inhibition; AID 651820; 340,000 tested, 3.4% active; Potency, µM (highest dose often 41.8 µM), inactives show top-dose activity change, negative = inhibition, hits mostly inhibitors; Huh7.5.1 HCVcc-Cre infection, luciferase reporter, 44 h; note: potency is the fitted concentration of half-maximal effect
#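 Luciferase read-out (15 sec integration) after a 15 min room-temperature substrate step quantifies HCVcc-Cre infection. Cells, 1,000 per well, had compound added 4 h post-plating, then virus at ~0.5 moi, and were cultured 44 h.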
# Pf growth 48h: inhibits P. falciparum growth in the first generation, 48 h; 310,000 tested, 5.9% active; P. falciparum luciferase growth in erythrocytes, 48 h; Potency, µM (top dose mostly 28.7 µM), for the others: at the top dose activity change, negative = inhibition, hits mostly inhibitors; note: potency is the fitted concentration of half-maximal effect
#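 Compounds are pin-transferred into medium, infected erythrocytes (2% hematocrit, 0.1% parasitemia final) are added, and plates sit one parasite generation at 37 C in 5% CO2. Detection reagent is then added and luminescence measured.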
# Pf growth 96h: P. falciparum growth inhibition at 96 hour, primary screen for plastid delayed-death inhibitors | Potency, µM (top dose mostly 28.7 µM), for inactives: top-dose activity change, negative = inhibition, hits mostly inhibitors | 320,000 tested, 6.9% active | P. falciparum luciferase reporter growth, 96 h; note: potency is the fitted concentration of half-maximal effect
#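 Plates of compound plus infected erythrocytes (2% hematocrit, 0.05% parasitemia final) incubate 96 hours, 37 C, 5% CO2. Detection reagent added; reduced luminescence from the parasites' luciferase reporter flags inhibition.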
# HCMV inh: human cytomegalovirus inhibition; activity change, negative = inhibition, % at 57.5 µM; HFF cells, HCMV-luciferase reporter, 72 h; active compounds read low; 410,000 tested, 4.5% active; AID 1259415; in the data active = activity change below about -60%; inconclusive = no clear call, values can overlap the other calls; inactive = above about -39%
#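 Two compound doses tested in HFFs infected with HCMV-luciferase, MOI 1 PFU/cell, 72 h at 37C. Lysate luminescence read with OneGlo; data normalized against buffer-only and 10uM Salinomycin inhibitor controls.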
# MARV entry inh: Marburg virus entry inhibition | Marburg virus pseudotyped entry inhibition, cell reporter | AID 540276 | Potency, µM (titrated, usually from 37.8 µM), inactives show at the top dose activity change, negative = inhibition, actives largely listed as inhibitors | 300,000 tested, 1.8% active; calls by dose curve; tested in HEK293 cells; note: potency is the fitted concentration of half-maximal effect
# LASV entry inh: Lassa virus entry inhibition; Potency, µM (titrated, usually from 37.9 µM), for the others: at the highest dose activity change, negative = inhibition, usual class: inhibitors; AID 540256; Lassa virus pseudotype entry inhibition, cell reporter; 300,000 tested, 1.2% active; calls by dose curve; tested in HEK293 cells; note: potency is the fitted concentration of half-maximal effect; nearly all actives have a fitted effect of over 50% in size
# Active calls of the source: *; ? = inconclusive; / = no result given; + = active, no number; ! = not confirmed by another sample; [ ] = remark or other dose. In the library only some 14% were active in any assay of this set; here they are far more common. Unless noted, calls come from the whole dose curve; as a rule, active = well fitted inhibition curve with a large enough effect; inconclusive = small, poorly fitted or top-dose-only effect, or another doubt; inactive = no such curve, though single readings can be large or run the other way. % is set by controls: 0 for no effect and ±100 for the full control effect.
SMILES,HCV inhibitor,Pf growth 48h,Pf growth 96h,HCMV inh,MARV entry inh,LASV entry inh
O=C(COc1ccccc1)NC1CCS(=O)(=O)C1 (centres undefined),11.0%,7.2%,41.5%,1.9,0.1%,6.7%
COC(=O)C1=C(c2cccc(C#N)c2)C[C@@H]2CC[C@H]1N2C(=O)NCc1cccc2ccccc12,?,8.28µM*,?,-10.3,/,/
COc1ccc(-n2nc(C(=O)NCC(=O)N3CCN(Cc4ccccc4)CC3)c3ccccc3c2=O)cc1OC,-1.2%,?,1.04µM*,-13.6,?,-6.3%[46.1 µM]
Nc1c([N+](=O)[O-])cc2c3c(cccc13)CC2,/,/,/,-19.6,/,/
Cc1cccc(NC(=S)Nc2cccc(C)n2)n1,?,?,13.1µM*,46.3,?,24.1%[46.1 µM]
COc1ccc(CNC(=O)/C=C/c2ccc3[nH]cc(CCN(C)C)c3c2)cc1,-17.1%,?,?,?,35.5µM*!,-13.6%
CCOCCCn1c(C)nc2c(c1=O)c1nc3ccccc3nc1n2CCC1=CCCCC1,-1.9%,?,2.62µM*,?,10µM*,?
Fc1ccc(C2c3cccn3CCN2C(=S)Nc2cccc(Br)c2)cc1 (centres undefined),10µM*,11.7µM*,?,-26.2,-5.4%,-61.0%
CCOC(=O)[C@]12Cc3cc(C)ccc3[C@H]1N(C)C(=O)c1ccccc12,/,/,/,33.6,/,/
Cc1cn2c(=O)cc(COC(=O)c3cccc(NC(=O)COc4ccccc4)c3)nc2s1,/,/,/,?,/,11.1%[46.1 µM]
COc1ccc(S(=O)(=O)Nc2c(NC3CCCCC3)c3ccccc3oc2=O)cc1,?,0.9%,?,-27.5,/,/
Cc1cc(Nc2ccccc2F)n2nc(-c3ccccc3)nc2n1,/,/,/,6.0,4.1%[46.1 µM],3.7%[46.1 µM]
C[C@@]12C(=O)N(c3ccc(C(F)(F)F)cc3)C(=O)N1[C@@H]1c3ccccc3OC[C@@H]1[C@H]2c1ccccc1,-10.9%,?,4.15µM*,/,/,/
CN(C)Cc1nc2ccccc2c(=O)n1Cc1nc(-c2cc3ccccc3o2)cs1,?,?,?,6.8,11.2µM*,-2.2%
COc1ccc(OC)c(N(C(=O)c2snc(C(N)=O)c2N)C(C(=O)NCC2CCCO2)c2ccc3ncccc3c2)c1 (centres undefined),5.6%,?,12.9%,-30.8,-23.4%[46.1 µM],?
CCC12CN3CC(CC)(CN(C1)C3c1c[nH]c3ccccc13)C2=O (centres undefined),/,/,/,34.4,/,?
Cc1ccc(C(=O)OC/C(O)=C(\C#N)c2nc3ccccc3[nH]2)cc1S(=O)(=O)N1CCOCC1,-2.2%,8.4%,?,-10.4,?,2.0%
O=C(COC(=O)c1ccc(O)cc1O)NC1CCCCCC1,12.6µM*,34.4%,?,10.5,/,/
O=c1c2ccccc2cnn1CCOc1ccccc1,24.3%,94.1%,41.1%,-87.5*,2.06µM*,0.282µM*
COc1ccc(-n2c(SCC(=O)Nc3cccc4ccccc34)nc(O)cc2=O)cc1,23.3%,2.08µM*,0.294µM*,6.3,1.3%[46.1 µM],14.5%
COC(=O)C1=C(c2ccc(F)cc2OCc2ccccc2)C[C@@H]2CC[C@H]1N2C(=O)NCc1ccco1,?,?,?,-2.1,/,/
CCCc1nnc(NC(=O)c2cc(=O)c3ccccc3o2)s1,/,/,/,40.5,?,24.6%[46.1 µM]
CCc1c(C)nc2nncn2c1NCc1ccccc1,/,/,/,-19.9,-0.2%[46.1 µM],-24.8%[46.1 µM]
CN(C)C=NC(=O)c1cc(C(=O)c2ccc(Cl)cc2)c[nH]1,?,48.3%,27.3%,-63.3*,28.5%[46.1 µM],-1.7%
COc1cc2c(cc1O)[C@@H]1Cc3ccc(OC)c(O)c3CN1CC2,2.51µM*,11.7µM*,6.57µM*,-15.4,/,/
SMILES,HCV inhibitor,Pf growth 48h,Pf growth 96h,HCMV inh,MARV entry inh,LASV entry inh
O=C1N=C(N2CCOCC2)S/C1=C/c1ccc(-c2ccccc2Cl)o1,?,?,?,0.9,?,?
O=C(Nc1cc(-c2nc3ccccc3o2)ccc1Cl)c1sc2c([N+](=O)[O-])cccc2c1Cl,/,/,/,13.2,14.4%[46.1 µM],14.1%[46.1 µM]
CCC(C(=O)Nc1nnc(-c2ccco2)s1)c1ccccc1 (centres undefined),12.4%,2.6%,11.7µM*,48.4,-4.6%[46.1 µM],2.2%
CC(=O)c1cccc(NC(=O)C2CCN(c3nnc(-n4cccc4)s3)CC2)c1,/,/,/,5.2,/,?
Clc1ccc2c(c1)-n1cc(-c3ccccc3)nc1CO2,/,/,/,107.4,12.8%[46.1 µM],3.1%[46.1 µM]
COc1ccc(Nc2nc(NCc3ccco3)nc(N/N=C/c3ccc(O)cc3)n2)cc1,?,?,15.6%,-61.0*,?,-3.0%
COc1ccc(CNC(=O)C(C)Sc2nc(-c3ccccc3)cc(C(F)(F)F)n2)cc1 (centres undefined),/,/,/,?,6.7%[46.1 µM],-12.2%[46.1 µM]
N/C(=N\OC(=O)c1ccc(Cl)cc1[N+](=O)[O-])c1ccccn1,?,-29.2%,-45.2%,-37.6,?,?
CCCCCN(C(=O)CCC(=O)OCc1ccccc1F)c1c(N)n(CCCC)c(=O)[nH]c1=O,-1.1%,?,40.3%,-24.3,-2.8%,3.5%
CCN1C(=O)[C@H]2[C@@H](c3ccc(C(F)(F)F)cc3)N[C@]3(CCCN(Cc4ccccc4)C3=O)[C@H]2C1=O,/,/,/,-3.9,/,/
COc1ccc(/C=C2/C(=O)N=C(N)N2C)cc1OC,4.2%,2.1%,11.7µM*,-7.0,3.6%,?
COCCCn1c(=O)c2ccccc2n(Cc2cc(C(=O)OC)ccc2OC)c1=O,-3.1%,7.38µM*,14.9%,-30.7,/,/
COc1ccc2c(c1)c(C(C)=O)c(C)n2CCc1ccccc1,?,-6.5%,-7.8%,-91.5*,/,/
Cc1nc(C(F)(F)F)ccc1C(=O)N1CCC1(C)C(=O)NS(=O)(=O)c1cccc(C#N)c1 (centres undefined),/,/,/,-12.0,/,/
CN(CC(=O)NCc1ccccn1)S(=O)(=O)c1ccc(F)cc1,30.4%,16.9%,14.7µM*,-13.0,-18.3%[46.1 µM],4.0%
COc1ccc(C(CC(=O)N2CCOCC2)c2c(O)cc(OC)cc2OC)cc1 (centres undefined),15.2%,38.6%,67.8%,-2.2,/,/
COc1ccccc1CNC(c1ccccc1)c1ccccc1,-3.6%,0.0%,?,35.8,/,/
Cc1cccc(C)c1NC(=O)C(c1cccc2ccccc12)n1c(=O)c(-c2cc3ccccc3[nH]2)nc2ccccc21 (centres undefined),/,/,/,78.8,/,/
COc1cc(OC)c(OC)cc1CNC(C)C(O)c1ccccc1 (centres undefined),17.9%,-13.5%,-19.3%,-16.8,12.4%,-1.0%
CC1CC(C)CN(CCCNC(=O)c2ccc(CS(=O)(=O)Cc3ccccc3F)o2)C1 (centres undefined),-0.7%,0.6%,?,-73.1*,1.8%,-2.2%
Cc1ccccc1Cn1c(C)c(C(=O)N(C)Cc2ccc(F)cc2)sc1=O,/,/,/,-60.2*,/,/
Nc1ncnc2nc(SCc3ccc(Cl)cc3Cl)[nH]c12,4.7%,/,?,-11.4,-8.7%,-22.9%
CN(C)S(=O)(=O)Oc1ccc(Cl)cc1C(=O)Nc1cccc(C(F)(F)F)c1,11.2µM*,?,?,145.8,-19.4%,-6.7%
COc1cc(C2C3=C(COC3=O)Oc3cc4c(cc32)OCO4)cc(OC)c1O (centres undefined),-18.4%,/,/,-79.4*,?,?

# Bioassay records deposited in PubChem by National Center for Advancing Translational Sciences (NCATS).
